ssDAF12 agonist = S. stercoralis DAF-12 nuclear receptor activators, primary screen, cell-based, luminescence, HEK293, GRIP1 co-expression, lit1-tk-luc | activation, % at 6.8 µM | HEK293 ssDAF-12/GRIP1 lit1-tk-luc reporter; % of 3 µM dafachronic acid response | 370,000 tested, 1% active | Nuclear hormone receptor DAF-12 (Strongyloides stercoralis);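 active = activation above the mean over all tested compounds plus 3 SD, cut at about 0.9% in these data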;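 note: 0% = DMSO-only wells and 100% = 3 µM delta7-dafachronic acid wells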
SMARCA2 act = SMARCA2 (BRM) function activators, primary screen, cell-based, luminescence, high throughput; MG213 cells, MMTV-luciferase reporter, dexamethasone, overnight; AID 652017, 2013; activation, % at 9.1 µM; 370,000 tested, 1% active; in the data active = activation above about 7.8%;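 note: 0% = vehicle wells and 100% = reference activator wells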
hgDAF12 agonist = H. glycines DAF-12 receptor agonists, primary screen, cell-based, luminescence, HEK293, GAL4 fusion, UAS-luciferase; HEK293 GAL4-hgDAF12 UAS-luciferase reporter, agonist luminescence; normalized to butyrate control; activation, % at 6.8 µM; 370,000 tested, 1.8% active; AID 687014, 2013;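 active = activation above a cutoff set at the mean of all screened compounds plus 3 SD, cut at about 10% in these data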;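 note: 0% = DMSO wells and 100% = sodium butyrate wells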
DAX1 StAR inh = DAX1 (NR0B1) inhibitors on StAR promoter, primary screen, cell-based, luminescence, SF-1 (NR5A1), full-length DAX-1 | HEK293T StAR-luciferase reporter, SF-1/DAX-1 repression relief | inhibition, % at 6.8 µM | AID 652010, 2013 | 370,000 tested, 1.1% active;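 active = inhibition above the mean over all tested compounds plus 3 SD, cut at about 3.6% in these data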;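 note: 0% = DAX-1 cells with DMSO and 100% = cells lacking DAX-1 with DMSO; higher inhibition means more luminescence from relief of DAX-1 repression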
hcDAF-12 act = H. contortus DAF-12 nuclear receptor activators, primary screen, cell-based, luminescence, HEK293, lit1-tk-luc reporter; 370,000 tested, 1.4% active; HEK293 hcDAF-12 lit1-tk-luc reporter; 0% DMSO, 100% Δ7-dafachronic acid; activation, % at 6.8 µM; AID 652067, 2013;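 active = activation above the mean of all tested compounds plus 3 SD, cut at about 5.5% in these data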;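 note: 100% = response to 3 µM Δ7-dafachronic acid high control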
* marks the source's active call; other numbers are inactive results; x = not tested or not shown. Compounds with a hit are over-represented: about 4.2% of the library has one in this group of screens.

SMILES	ssDAF12 agonist	SMARCA2 act	hgDAF12 agonist	DAX1 StAR inh	hcDAF-12 act
O=c1cccccc1NN=C1CCCCC1	0	7	11*	2	3
O=C(NCc1cccnc1)c1cc(-c2cccs2)on1	-1	-1	12*	-1	1
Cn1c2c(c(=O)n(C)c1=O)[C@@]1(C(=O)Nc3ccccc31)C(C#N)=C(N)O2	-1	-4	-4	0	2
CC(=O)c1ccc(Nc2ccc(-c3ccccc3C)nn2)cc1	0	6	11*	2	1
Cc1ccc(C2CCC3(CCC(=O)N3CCOC(=O)Nc3ccc(Br)cc3)CC2)cc1 (stereo not drawn)	-1	-5	1	0	-1
c1ccc(COc2ccc(OCCN3CCCCC3)cc2)cc1	-1	0	-1	0	6.0*
O=C(CCS(=O)(=O)c1cccs1)NC1CCCCCC1	0	4	12*	1	1
CCCC(=O)NC(=S)c1c(C)n(C)n(-c2ccccc2)c1=O	0	-4	-2	1	5.8*
Cc1cc(N2CCN(C)CC2)nc2ccc(NC(=S)NCCN3CCc4ccccc4C3)cc12	-1	7.9*	-1	0	0
Cc1ccc(CNC(=O)CN2NS(=O)(=O)c3ccccc3C2=O)cc1	-1	-5	1	1	-1
CCOc1ccc(-c2c(=O)n(OCc3ccccn3)c3ccccc3[n+]2[O-])cc1	-1	4	2	-1	-1
CCn1c(COc2ccc(C)cc2)nnc1SCC(=O)Nc1ccc(Oc2ccccc2)cc1	-1	-5	-1	-1	-1
O=C1C(Cl)=C(Nc2ccc(O)cc2)C(=O)c2ccccc21	-1	-12	-4	-2	3
CCc1c(C(=O)NNC(=S)Nc2ccc(S(=O)(=O)Nc3ncccn3)cc2)csc1C	-1	-2	0	4.0*	-1
Cc1c(/C=N/NC(=O)c2ccc3c(c2)OCO3)cnn1C	0	-2	4	0	0
Cc1nc2nc(C)c(NS(=O)(=O)c3ccc(Cl)cc3)c(=O)n2[nH]1	0	-4	4	0	6.4*
O=C(CNS(=O)(=O)c1ccc(Cl)s1)N1CCN(c2ccccn2)CC1	-2	-5	-2	-1	-3
COc1ccc(-c2cc3nc(C)cc(-c4ccc(OC)cc4)n3n2)cc1	0	-2	2	0	1
C#CCNC(=O)C[C@@H]1C(=O)N(Cc2ccc(OC)cc2)C2=CCN(C(=O)OC(C)(C)C)C[C@]21C(=O)OCC	-1	-2	1	0	0
NC(=O)c1c(NC(=O)Cn2nc(C(=O)O)c3ccccc3c2=O)sc2c1CCCC2	-1	0	13*	0	0
CCOCCCNC(=O)C(c1ccccc1)N(Cc1cccs1)C(=O)c1ccccc1O (stereo not drawn)	-2	-2	-2	0	-2
CC(=O)c1cccc(NC(=O)c2cc3ccccn3n2)c1	0	3	7	3.7*	1
CCCCNC(=O)C[C@H]1C[C@@]2(C(=O)OC)C(=C[C@H](COCc3ccccc3)O[C@@H]2C)N(Cc2cccc3ccccc23)C1=O	-1	-5	0	-1	-1
CCCCC[C@@H](C)N1C[C@@H](COCc2ccccc2)Oc2cc(N3CCC[C@H]3CO)ccc2S1(=O)=O	0.9*	-3	1	-1	1
Cc1cc(NCc2ccccn2)n2ncc(-c3ccccc3)c2n1	1.3*	-3	12*	3	5
SMILES	ssDAF12 agonist	SMARCA2 act	hgDAF12 agonist	DAX1 StAR inh	hcDAF-12 act
Nc1nc2c(ncn2[C@@H]2O[C@H](CNS(=O)(=O)N3CCCC3)[C@@H](O)[C@H]2O)c(=O)[nH]1	-1	0	2	0	-1
N#CCC[C@@H]1CC[C@]2(CCCN(C(=O)c3ccc4ccccc4n3)C2)O1	-1	0	2	0	-1
Cc1ccc(S(=O)(=O)NCCCc2ccc3c(c2)[C@]2(CCC[C@@H](OCc4ccccc4)[C@@H]2NC(=O)CCc2ccccc2)C(=O)N3Cc2ccccc2)cc1	-1	-1	2	0	0
COC(=O)[C@H](C(C)C)N(Cc1cn(Cc2ccccc2)nn1)S(=O)(=O)c1ccc(F)cc1Br	-2	-4	2	0	-3
C=C1C(=O)[C@]23C[C@H]1CC[C@H]2[C@]1(C)CCC[C@@](C)(C(=O)OC)[C@H]1C[C@@H]3O	-3	-7	-18	-7	-10
O=C(Nc1ccccc1C(F)(F)F)NC1(C(=O)N2CCOCC2)CCCCC1	0	2	2	2	5.7*
NC(=O)c1cc(Cc2ccccc2)sc1NC(=O)c1ccco1	0	7	13*	2	3
O=C(N1CCOCC1)N1CC[C@H]2[C@H](CCCN2Cc2cc(F)cc(F)c2)C1	-2	2	2	0	-1
CCCC(=O)Nc1ccc(NC(=O)c2ccccc2OC)cn1	-1	3	-1	1	0
Cc1cccc(NC(=S)N2CCN(Cc3ccccc3)CC2)c1C	-1	-5	1	0	5.9*
Cc1ccc(Cc2c(-c3ccccc3)nc3c(Cl)cc(C(F)(F)F)cn23)cc1	1.7*	0	2	1	2
Nc1c(C(=O)N2CCN(CCc3ccccc3)CC2)cnn1-c1ccccc1	0	-2	-1	0	0
O=C(C1CCCN1C(=O)c1cccs1)N1CCc2ccccc21 (stereo not drawn)	0	1	1	0	6.0*
COC(=O)[C@]1(C)N[C@H](CN(C)C(C)=O)[C@@H]2C(=O)N(Cc3ccccc3)C(=O)[C@@H]21	3.7*	-2	-1	0	0
COc1cc(NC(=O)c2cc(-c3ccc4c(c3)OCO4)on2)cc(OC)c1OC	-1	-3	-3	-1	-2
CCOc1cc(/C=C2/SC(=S)N(Cc3ccccc3)C2=O)ccc1O	0	3	9	0	6.4*
O=C(NC1CCCC1)N1CCC(c2nc3ccc(Cl)cc3[nH]2)CC1	-1	-2	-2	-1	4
Cc1nn(CC(=O)NCc2ccccc2Cl)c(C)c1[N+](=O)[O-]	-1	0	1	1	-1
COC(=O)[C@]12C[C@H](CC(=O)N3CCN(C(=O)c4ccco4)CC3)C(=O)N(CCc3ccc(OC)c(OC)c3)C1=C[C@H](C1CCCC1)O[C@@H]2C	-2	-5	-1	-1	-1
CC(=O)c1ccc(OCCn2c(SCC(=O)O)nc3ccccc32)cc1	0	6	9	0	6.4*
O=C(Nc1ccc(F)cc1)c1ccc2ncsc2c1	0	3	12*	1	4
O=C(Nc1cc2c(cc1Br)OCCCO2)c1ccccc1	1	3	11*	2	4
CC(C)(C)c1ccc(S(=O)(=O)N2CCN(C(=O)C(=O)c3cccc(C(F)(F)F)c3)CC2)cc1	-1	-2	1	1	-1
CCCCOCCCNC(=O)C[C@@H]1C[C@@]2(C(=O)OCC)CCCC=C2N(Cc2ccc(Cl)cc2Cl)C1=O	-1	-4	1	-1	-2
